Holding throughout (set-up): species or system human, MV4-11 + K-562 + COLO205 + SK-N-BE2 + OVCAR-8
Test [1] has as its system RABL3. Conditions: read-out: apparent Kd; compound concentrations:100 nM and 1000 nM (sheet 'Samples'); n = 1.
In test [2] the test system is TGFBR2. As to conditions: read-out: apparent Kd; compound concentrations:100 nM and 1000 nM (sheet 'Samples'); n = 1.
Test [3] concerns TNIK. As to conditions: read-out: apparent Kd; compound concentrations:100 nM and 1000 nM (sheet 'Samples'); n = 1.
In test [4] the test system is SIK2. As to conditions: read-out: apparent Kd; compound concentrations: 100 nM and 1000 nM (sheet 'Samples'), CATDS: 1; n = 1.

In paper PMC11062922 (Nature Chemical Biology, 2023) one finds potency estimated from few doses data, which are given here for two molecules.

As to `Cc1cccc(-c2n[nH]cc2-c2ccc3ncccc3n2)n1` [GW786460X], the potency estimated from few doses in test [1] was 1260 nM; in test [2], 112 nM; in test [3], 1720 nM.

In the case of `NS(=O)(=O)c1cccc(-c2cc3ccncc3cc2OCc2ccccc2)c1` [GSK980961A], in test [4], the potency estimated from few doses is 1600 nM.
